L3MBTL1 inh = inhibitors of human L3MBTL1. Q9Y468. AlphaScreen L3MBTL1–H3K9me1 peptide binding. Potency, µM (series often up to 57.1 µM), inactives show at the highest dose activity, negative = inhibition, most hits filed as inhibitors. 0.66% of 230,000 active. AID 485360; further: potency means the concentration at half of the fitted maximal effect; on the % scale 0 is the no-effect control and ±100 the full control effect; nearly all actives have a fitted effect of over 60% in size
Target sequence (Q9Y468 whole entry, looked up): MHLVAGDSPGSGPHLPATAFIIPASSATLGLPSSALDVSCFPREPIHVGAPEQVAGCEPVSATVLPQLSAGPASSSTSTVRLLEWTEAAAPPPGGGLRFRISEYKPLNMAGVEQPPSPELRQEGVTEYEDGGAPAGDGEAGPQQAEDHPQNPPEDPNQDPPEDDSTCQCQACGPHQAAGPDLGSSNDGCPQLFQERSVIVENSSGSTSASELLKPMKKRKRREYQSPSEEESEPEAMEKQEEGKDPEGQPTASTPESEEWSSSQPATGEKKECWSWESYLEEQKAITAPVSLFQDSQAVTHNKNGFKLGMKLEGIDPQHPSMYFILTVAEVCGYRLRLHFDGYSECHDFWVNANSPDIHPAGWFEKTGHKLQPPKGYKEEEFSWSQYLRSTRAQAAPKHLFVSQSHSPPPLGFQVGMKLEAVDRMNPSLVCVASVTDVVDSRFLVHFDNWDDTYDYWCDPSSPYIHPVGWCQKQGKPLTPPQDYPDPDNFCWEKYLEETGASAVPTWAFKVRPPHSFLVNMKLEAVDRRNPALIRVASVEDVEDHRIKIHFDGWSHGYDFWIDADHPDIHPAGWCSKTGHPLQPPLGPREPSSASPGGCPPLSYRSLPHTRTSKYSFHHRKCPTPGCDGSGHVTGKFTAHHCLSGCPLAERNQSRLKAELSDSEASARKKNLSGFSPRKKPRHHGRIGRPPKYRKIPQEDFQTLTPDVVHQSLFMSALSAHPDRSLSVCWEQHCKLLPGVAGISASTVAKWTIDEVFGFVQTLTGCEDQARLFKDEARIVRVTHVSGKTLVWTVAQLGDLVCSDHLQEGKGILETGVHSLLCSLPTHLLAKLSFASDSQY
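L3MBTL1 50 nM + b-AHA-H3(1-15)K9me1 75 nM, 30 min RT; compound added, 30 min RT; streptavidin donor/Ni-chelate acceptor beads 10 ug/mL each final, 30 min RT dark; AlphaScreen read.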
JMJD2A Tudor = blocks the human JMJD2A Tudor domain; O75164; AlphaScreen JMJD2A-Tudor / H3K4me3 peptide binding; 4.4% of 390,000 active; Potency, µM (top dose mostly 114 µM), for the others: top-dose activity change, negative = inhibition, hits mostly inhibitors; further: potency means the concentration at half of the fitted maximal effect; on the % scale 0 is the no-effect control and ±100 the full control effect; nearly all actives have a fitted effect of over 50% in size
PI5P4Ka inh = blocks human PI5P4K alpha kinase activity | PI5P4Kalpha enzyme, ADP-Glo luminescence, 60 min; active compounds read low | max response, % | 1.2% of 330,000 active; active means max response of -50% or lower; inconclusive means between -30% and -50%; inactive means -30% or higher; further: value at the top dose of about 77 µM; on the % scale 0 is the no-effect control and ±100 the full control effect
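Single end-point luminescence (ADP-Glo) quantified ADP from PI5P4Kalpha turnover; ATP 5 microM final, 1 h at RT, 0.1% CHAPS and 0.28 mM EGTA in HEPES pH 7.4.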
HP1b chromo inh = HP1-beta chromodomain-methylated histone interaction inhibition; AlphaScreen HP1-beta / biotin-H3K9me3 peptide binding; 0.56% of 390,000 active; Potency, µM (series often up to 114 µM), without a hit: at the top dose activity change, negative = inhibition, actives largely listed as inhibitors; further: potency means the concentration at half of the fitted maximal effect; nearly all actives have a fitted effect of over 70% in size
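HP1-beta protein (50 nM final) preincubated 30 min at room temperature with biotinylated H3(1-18)K9me3 peptide (50 nM) in PBS pH 7.4, 0.01% Tween-20, then compound added for 30 min. AlphaScreen streptavidin donor/nickel chelate acceptor beads (10 ug/mL final), 30 min dark, luminescence read.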
G9a inh = G9a (human) methyltransferase inhibition. 8.8% of 350,000 active. Potency, µM (highest dose often 102 µM), without a hit: top-dose activity, negative = inhibition, actives largely listed as inhibitors. AID 504332. Q96KQ7. G9a H3K9 monomethylation, AlphaScreen, 2 h; further: potency means the concentration at half of the fitted maximal effect; on the % scale 0 is the no-effect control and ±100 the full control effect; nearly all actives have a fitted effect of over 75% in size
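Readings reflect AlphaScreen signal from monomethyl-H3K9 antibody detection. HMT at 20 nM; substrate b-H3K9 500 nM; cofactor SAM 20 uM; 2 h RT reaction; compounds tested as titrations in qHTS with 15 min preincubation.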
BAZ2B inh = blocks human BAZ2B; 4.4% of 360,000 active; Q9UIF8; Potency, µM (titrated, usually from 114 µM), for the others: at the top dose activity change, negative = inhibition, most hits filed as inhibitors; AlphaScreen BAZ2B-H3K14Ac peptide displacement; further: potency means the concentration at half of the fitted maximal effect; on the % scale 0 is the no-effect control and ±100 the full control effect; nearly all actives have a fitted effect of over 60% in size
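Inhibition is scored as reduced AlphaScreen emission. The BAZ2B/b-H3(5-23)K14Ac complex (50 nM each) in PBS pH 7.4, 0.01% Tween-20 meets compound (up to 110 uM) for 30 min at RT before bead addition.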
Starred values were filed as active, the others as inactive; u = inconclusive; x = no result given; ! = a repeat was not active; [ ] = another dose, or the depositor's remark. Shown are actives, neighbours in structure and some others; about 11% of the full set was active somewhere. Unless noted, the call rests on the fitted dose curve; in most records, active means well fitted inhibition curve with a large enough effect; inconclusive means small, poorly fitted or top-dose-only effect; inactive means no such curve, though single readings can be large or run the other way.

SMILES	L3MBTL1 inh	JMJD2A Tudor	PI5P4Ka inh	HP1b chromo inh	G9a inh	BAZ2B inh
CCc1ccc(N2C(=O)Cc3c2nc(N)c(C#N)c3N)cc1	x	-23.4%	x	10.6%	15.3%[12.7 µM]	-30.1%
Cc1ccc(C(=O)c2c3ccc([N+](=O)[O-])cc3[n+]([O-])n2CCC(N)=O)cc1	-4.7%	-31.2%	u	11.5%	50.1µM*	u
C/C(=N/NS(=O)(=O)c1ccc(C)cc1)c1c[nH]c2ccccc12	x	-17.8%	6.4	30.1%	25.1µM*	-17.1%
CCC(C)NC(=O)c1ccccc1NC(=O)C1CCN(S(=O)(=O)Cc2ccccc2)CC1 (stereo unspecified)	x	-20.5%	x	-8.8%	-32.0%[59 µM]	-10.8%
CCOC(=O)c1sc2ccccc2c1S(=O)(=O)Nc1ccc(N(C)C)cc1	x	12.6µM*	x	-25.4%	8.91µM*	20µM*
CCOC(=O)C1CCCN(C2CC(=O)N(c3cccc(C(F)(F)F)c3)C2=O)C1 (stereo unspecified)	-11.2%	56.2µM*	-9.7	46.0%	u	-31.3%
COc1ccc(N(C(=O)c2ccco2)C(C(=O)NC2CCCC2)c2ccccc2)cc1 (stereo unspecified)	x	-19.2%	3.0	20.6%	7.4%	2.3%
[O-]/[N+](=C\c1ccncc1)c1ccc(Br)cc1	-6.0%	-30.6%	-9.9	-9.9%	39.8µM*	u
Cc1ccc2c(=O)c(C(=O)c3ccc(F)cc3)cn(CC(=O)NCc3ccccc3)c2n1	x	-7.8%	x	23.1%	-11.7%[59 µM]	8.1%[57.1 µM]
O=C(COC(=O)c1cncc(Br)c1)NCCC1=CCCCC1	4.2%	6.3%	0.3	38.8%	50.1µM*	-6.1%
Cc1ccc(NC(=O)Cn2c(-c3cncs3)nc3ccccc32)c(Br)c1	x	-34.6%	x	7.0%	-33.8%[59 µM]	-8.8%
O=c1oc2ccccc2cc1-c1cn2cc(Cc3ccc(Br)cc3)sc2n1	x	1.0%	x	29.7%	9.0%[59 µM]	2.8%
COc1cc(CNc2ccc3c(c2)ncn3C(C)C)cc(OC)c1OC	x	-19.8%	x	10.7%	u	-27.5%
CCn1cc(C(=O)N2CCN(c3cc(Cl)ccc3C)CC2)c(=O)c2cc(S(=O)(=O)N3CCOCC3)ccc21	x	-23.0%	x	39.2%	2.7%[59 µM]	x
N#C/C(=N\Nc1ccc(S(=O)(=O)N2CCCCCC2)cc1)C(N)=S	-24.3%	u	u	u	2µM*	-38.1%
NC(=O)C1CCCN(C(=S)NCc2ccc3c(c2)OCO3)C1 (stereo unspecified)	-5.7%	-5.0%	0.4	22.3%	50.1µM*	0.1%
COc1ccc(S(=O)(=O)c2c(N)n(Cc3ccco3)c3nc4ccccc4nc23)cc1	28.2µM*	-20.2%	-88.8*	42.3%	44.7µM*	-23.0%
Clc1ccc(CNc2ncnc3[nH]ncc23)c(Cl)c1	x	-13.3%	-4.1	22.5%	x	x
CN(C)CCCN(C(=O)CCOc1ccccc1)c1nc2c(F)cccc2s1	x	-31.5%	0.8	22.7%	22.4µM*	x
COc1ccc(NC(=O)CCCS(=O)(=O)c2nc(-c3ccc(OC)c(OC)c3)cc(C(F)(F)F)n2)cc1OC	x	-14.3%	x	36.5%	15.8µM*	-4.0%
N[C@H](CS)C(=O)O	x	x	x	x	-0.5%[59 µM]	x
O=C(Nc1cc([N+](=O)[O-])ccc1Cl)C(Sc1ccccc1)c1ccccc1 (stereo unspecified)	-19.6%	79.4µM*	9.4	u	-8.7%[59 µM]	-38.4%
CC[n+]1c(/C=C/N(C)c2ccccc2)oc2ccc(F)cc21	-16.0%	79.4µM*	-16.3	-2.9%	8.91µM*	-32.4%
O=[S+]1([O-])N=C(Oc2cccnc2)c2ccccc21	x	2.1%	x	x	x	x
CCCS(=O)(=O)N1CCN(CC2CC=CCC2)CC1 (stereo unspecified)	4.9%	0.891µM*	x	-54.8%	7.08µM*	56.2µM*
SMILES	L3MBTL1 inh	JMJD2A Tudor	PI5P4Ka inh	HP1b chromo inh	G9a inh	BAZ2B inh
CCCN(CCC)C(=O)c1cc([N+](=O)[O-])cc2c1-c1ccc([N+](=O)[O-])cc1C2=C(C#N)C#N	-20.1%	u	0.3	-13.3%	44.7µM*	u
Cc1cc(C)c(OCC(O)CN2CCN(c3ccccn3)CC2)c(C)c1 (stereo unspecified)	-12.6%	0.7%	-2.4	28.8%	u	56.2µM*
Cc1cc(SCC(=O)NC(=O)c2cccn2C)nc2ccccc12	x	u	-5.0	1.9%	50.1µM*	u
COCCNc1ccc(-c2nc(-c3ccccn3)no2)cc1[N+](=O)[O-]	x	-4.3%	x	42.8%	-2.9%[59 µM]	0.9%
COc1ccccc1C=NNC(=O)NN=Cc1ccccc1OC	x	-30.3%	-10.7	22.6%	x	x
Cc1cc(C)cc(C(=O)N2CCN(Cc3ccc4c(c3)OCO4)CC2)c1	0.1%	-17.2%	-3.9	17.8%	u	-1.9%
COCCn1c(=O)c(C)nc2cnc(N3CCN(C)CC3)nc21	x	x	x	x	-0.6%[0.501 µM]	x
COc1cc2c(cc1OC)CN(CC(=O)Nc1ccc(S(=O)(=O)N(C)C)cc1)CC2	-7.8%	-28.1%	4.9	-3.0%	8.4%	x
Cc1nc(CN(C)c2ncnc3cc(-c4ccc5c(c4)OCO5)ccc23)cs1	x	89.1µM*	x	x	x	x
Cc1ccc(NC(=O)Cn2nnc(C(=O)NCc3ccc4c(c3)OCO4)c2N)cc1	x	-11.3%	-3.4	33.1%	36.4%[59 µM]	-3.4%
O=C(c1cccc(Cl)c1)N1CCC(c2nc3c(nnn3Cc3ccc(F)cc3F)c(=O)[nH]2)CC1	x	-9.0%	x	23.0%	-1.3%[59 µM]	-10.9%
COc1cccc(CNC(=O)CN(c2ccc(C)cc2)S(=O)(=O)N(C)C)c1OC	x	-7.0%	x	47.3%	-1.6%[59 µM]	-7.5%
Cc1nc(-c2ccc(S(=O)(=O)N3CCN(c4cccc(C(F)(F)F)c4)CC3)cc2)co1	x	-18.1%	x	-1.4%[57 µM]	-0.3%[59 µM]	u
CCn1c(/C=C\c2ccccc2C)nc2ccccc2c1=O	13.6%	53.8%	8.9	95.6%	112.0%	9.9%
COc1ccc2c(c1)c(=O)oc1c(C)c(OC(C)C(=O)N[C@@H](Cc3c[nH]c4ccc(O)cc34)C(=O)O)ccc12 (stereo partly specified)	x	u	-15.7	5.6%	x	50.1µM*
O=C(CNCc1ccccc1)NCCCN1CCCC1=O	x	2µM*	0.8	u	22.4µM*	-12.6%
Cc1ccc(C)c(N2CCN(CCCNC(=O)c3ccc4nc(C(C)C)oc4c3)CC2)c1	x	-21.1%	x	20.5%[57 µM]	-2.3%[59 µM]	-19.7%
O=C(NC(=S)Nc1ccc(CN2CCOCC2)cc1)c1ccc2c(c1)OCCO2	x	u	1.4	u	44.7µM*	u
COc1ccc(-c2c(C)nn(-c3ccccc3)c2NC(C)=O)cc1OC	13.7%	4.9%	0.3	53.3%	x	-8.0%
